Screens as filed in PubChem BioAssay.
Marburg entry inh = inhibitors of Marburg virus binding or cell entry | Marburg virus pseudotyped entry inhibition, cell reporter | Potency, µM (series often up to 37.8 µM), actives largely listed as inhibitors | 300,000 tested, 1.8% active; calls by dose curve; tested in HEK293 cells
Shiga toxin inh = blocks Shiga toxin action in Vero cells | Vero cells, Shiga toxin protein synthesis inhibition reporter | inhibition, % at 38.7 µM | 290,000 tested, 9.2% active | AID 2315; in the data active = inhibition mostly above about 28%, no sharp cut-off; inactive = mostly below about 43%
Lassa entry inh = blocks Lassa virus binding to or entry into cells; Lassa virus pseudotype entry inhibition, cell reporter; Potency, µM (highest dose often 37.9 µM), usual class: inhibitors; 300,000 tested, 1.2% active; AID 540256; calls by dose curve; tested in HEK293 cells; note: nearly all actives have a fitted effect of over 50% in size
AMA1-RON2 inh = AMA1-RON2 (P. falciparum) interaction inhibition. AlphaScreen AMA1-biotinylated RON2 peptide binding. Potency, µM (highest dose often 58.2 µM), usual class: inhibitors. 360,000 tested, 0.2% active. AID 720542; active = well fitted inhibition curve with a large enough effect; inconclusive = small, poorly fitted or top-dose-only effect; inactive = no such curve, though single readings can be large or run the other way; note: nearly all actives have a fitted effect of over 45% in size
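AMA1 (3D7) with his tag at 25 nM final met compounds first, then biotinylated RON2 peptide at 25 nM; detection used donor plus acceptor beads, 10 µg/mL apiece, read by AlphaScreen after 30 min at room temperature.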
Cycloheximide cs = counter-screen for Shiga toxin inhibitors: cycloheximide protein synthesis inhibition | cell reporter, cycloheximide protein synthesis inhibition counterscreen | max response, % | 300,000 tested, 12% active; in the data active = max response mostly above about 13%, no sharp cut-off; inactive = mostly below about 14%; note: read at 38.3 µM for the half of the compounds with a filed dose
Numbers stand for hits; n = inactive; u = inconclusive; x = not tested or not shown; [ ] = another dose, or the depositor's remark. Shown is part of a subset that was picked to be rich in hits.

SMILES	Marburg entry inh	Shiga toxin inh	Lassa entry inh	AMA1-RON2 inh	Cycloheximide cs
NC(c1ccc(F)c(F)c1)c1nc(-c2cc(F)cc(F)c2)cs1 (stereo not given)	x	x	x	n	x
CS(=O)(=O)N1CCN(c2ccc(NC(=S)NC(=O)c3cccs3)cc2)CC1	n	n	n	n	16
O=C(O)c1ccc(N/N=C/c2c[nH]c3ccccc23)cc1	x	n	x	n	n
Clc1ccccc1CNc1ncnc2c1c(-c1ccccc1)cn2-c1ccccc1	x	x	n	x	x
CN(C)S(=O)(=O)c1cc(NC(=O)c2cc(=O)c3ccccc3o2)ccc1Cl	n	34	n	n	31
CCNC(=S)NCc1ccc2[nH]c(C)cc2c1	n	n	n	n	n
Cn1c(=Nc2ccc(N3CCOCC3)cc2)ccc2ccccc21	n	n	n	n	n
COc1ccc(C(=O)NC2=Nc3ccccc3N=C(C)C2c2ccccc2)cc1 (stereo not given)	n	190	u	n	44
CCN(CC)c1nc(-c2ccc(C(C)(C)C)cc2)nc2ccccc12	x	x	12.6µM	x	x
O=C(NCc1ccco1)c1ccc2c(c1)N(Cc1ccc(Cl)cc1)CCS2	u	44.6	u	u	8.3
Cc1ccc(OC(=O)c2sc3ncn(C)c(=O)c3c2C)cc1	u	142	n	n	41
COc1cc(/C=N/OCC(=O)Nc2cc(C)cc(C)c2)ccc1OCc1ccc(Cl)cc1	u	107	u	n	92
Cc1ccc(C2CCN(C(=O)Nc3ccccc3)C2)cc1 (stereo not given)	n	150	n	n	39
COc1ccc(NCc2ccsc2)cc1	x	44	x	u	41
O=C(CNC(=O)c1ccc(Cl)cc1Cl)OCC(=O)c1ccc2c(c1)OCCO2	n	73.2	n	n	31.0
Cc1ccc(SCC(=O)NC2CCS(=O)(=O)C2)cc1C (stereo not given)	n	x	n	n	x
COc1ccc(N2CCN(C(=O)Cn3c(=O)[nH]c4ccccc4c3=O)CC2)cc1	x	n	x	x	n
O=c1cc(-c2ccc3c(c2)OCO3)oc2ccccc12	n	n	n	n	21
Cc1ccccc1CSCC(=O)Nc1ccccc1F	u	x	n	n	44
CS(=O)(=O)N(CC(=O)NCC1CCCO1)c1cc(Cl)cc(Cl)c1 (stereo not given)	n	n	n	n	n
CN(C)c1ccc(NC(=S)NC(=O)/C=C/c2ccc(Cl)cc2)cc1	u	105	n	n	53
C/C(CC(C)(C)c1ccccc1)=N\NS(=O)(=O)c1ccccc1	n	n	n	n	n
Cc1ccccc1C(=O)OCCN1CCOCC1	u	n	n	n	23.4
CN(C)c1ccnc2sc(C(=O)c3ccc(Br)cc3)c(N)c12	n	n	n	n	n
Cc1cccc(NC(=O)CN2C(=O)N/C(=C/c3ccc(-c4cccc(C(=O)O)c4C)o3)C2=O)c1	n	44.9	n	n	26.5
SMILES	Marburg entry inh	Shiga toxin inh	Lassa entry inh	AMA1-RON2 inh	Cycloheximide cs
O=C1N=C(N2CCOCC2)S/C1=C\c1cccs1	n	39	x	n	22
COc1ccc(S(=O)(=O)NC(=O)C2(C)CCN2C(=O)CC2CC2)cc1 (stereo not given)	x	x	x	n	x
COc1ccccc1N1CCN(C(=O)C2CCCN(S(=O)(=O)c3ccc4c(c3)CCCN4C(C)=O)C2)CC1 (stereo not given)	11.2µM	n	u	n	n
Cc1ccc(S(=O)(=O)NN2C(=O)c3ccccc3NC2c2ccccn2)cc1 (stereo not given)	7.9µM	n	u	n	n
CCc1ccc(N2C(=O)CN(Cc3sccc3C)C2=S)cc1	n	51	n	n	21
COc1ccc(OC)c(C=Nc2ccccc2-c2nc3ccccc3[nH]2)c1	n	44.6	n	n	27.0
CC(C)(C)OC(=O)N1CCC(c2c(C(=O)NCc3ccco3)cnn2-c2ccccc2)CC1	x	x	n	x	x
CSc1ccc(C2c3[nH]c4ccccc4c3CCN2C(=O)c2cc(C)n(C)n2)cc1 (stereo not given)	x	80.8	x	x	34.0
O=C(O)Cn1cc(/C=C2\SC(=O)N(c3ccccc3)C2=O)c2ccccc21	n	n	n	n	16
c1cc(-n2nnc3cnccc32)ccn1	x	n	x	n	n
COCCNC(=O)c1nn(-c2ccc(Cl)cc2)nc1CO	n	x	n	x	x
CC(=O)Nc1ccc(NC(=O)CSc2nnc(-c3cccs3)n2N)cc1	n	x	n	n	x
O=C(O)CNC(=O)c1ccc(Oc2c(F)c(F)c(Oc3ccc(C(=O)NCC(=O)O)cc3)c(F)c2F)cc1	n	n	n	n	n
COc1cccc(-c2nnc(SCC(=O)N3CCCc4ccccc43)o2)c1	n	19	n	n	n
CC(C)(C)c1ccc(/C=C/C(=O)N2CCCCC2)cc1	x	81.5	x	n	51.0
COc1cc(OC)cc(-c2noc(-c3csc([C@@H]4C[C@H](O)[C@@H](CO)O4)n3)n2)c1	x	x	x	n	x
Cn1c(=O)c2c(nc(N3CCN(Cc4ccccc4)CC3)n2CCSc2ncccn2)n(C)c1=O	x	n	x	x	n
CCOC(=O)c1ccc(NC(=S)N(CCCN2CCN(C)CC2)Cc2cccs2)cc1	u	n	x	n	n
O=C(NCCSCc1ccccc1)C1CCN(S(=O)(=O)Cc2ccccc2)CC1	n	x	n	x	x
COCC(=O)N1CCC(Oc2ccc(C(=O)N(C)Cc3nccs3)cc2)CC1	n	n	u	n	n
NC(=O)c1ccccc1NC(=O)CCc1ccccc1	n	n	u	n	29
O=C(OCC(=O)N1CCCCCC1)c1cccs1	n	84	u	n	38
CC1CCN(C(=O)Cn2c(SCC(=O)Nc3ccc(F)cc3)nc3ccccc32)CC1	x	x	n	x	x
N#Cc1c(-c2ccccc2)cc(-c2ccccc2)nc1SCCC(=O)O	u	n	u	n	n
COc1ccc(OCC(=O)N/N=C(\C)c2cccs2)cc1	x	n	x	n	n
SMILES	Marburg entry inh	Shiga toxin inh	Lassa entry inh	AMA1-RON2 inh	Cycloheximide cs
O=C(N/N=C/c1cccc([N+](=O)[O-])c1)C1CC1c1ccccc1 (stereo not given)	u	n	2.24µM	n	n
CCc1c(C)[nH]n(-c2nc(-c3cccc([N+](=O)[O-])c3)cs2)c1=O	n	23	n	n	22
CC(=O)c1ccc(N2CCN(C(=O)c3cc(-c4ccc5c(c4)OCO5)nc4ccccc34)CC2)cc1	u	36	n	n	20
Cc1ccc(CNC(=O)c2cc(C3CC3)nc3c2c(C)nn3-c2cccc(Cl)c2C)cc1	x	x	n	x	x
COc1cccc(/C=N/Nc2ccc([N+](=O)[O-])cc2)c1O	u	76.4	n	n	32.9
O=C(Nc1ccc(S(=O)(=O)NCc2ccccc2)cc1)Nc1ccc2c(c1)OCO2	n	81	n	n	28
CCOC(=O)N/N=C(\C)c1ccc(Br)cc1	u	n	n	n	31
CC(=O)Nc1ccc(/C(C)=N/NS(=O)(=O)c2ccc(C)cc2)cc1	n	n	n	n	n
CCCc1sc(N/N=C/c2ccccn2)nc1-c1ccc(Br)cc1	u	n	5.2µM	n	n
O=C(O)C1CC(c2ccccc2)=NO1 (stereo not given)	n	n	n	n	n
CCn1c(=N)n(CC(=O)c2ccco2)c2ccccc21	u	n	n	n	n
Cc1ccccc1OCc1nc2ccccc2c(=O)n1/N=C/c1cn[nH]c1-c1ccc(Br)cc1	u	n	u	n	13
Nc1nc2ccc(S(=O)(=O)c3ccc4nc(N)sc4c3)cc2s1	n	n	n	n	n
O=C(NCCN1CCOCC1)c1cc(-c2ccc(Br)cc2)on1	n	n	n	n	n
CCCC/C(O)=C1\C(=O)CC(C)(C)CC1=Nc1ccccc1OC	u	n	n	n	n
